# Most compounds without a hit are left out; they make up all but 2.6% or so of the library.
# LT uptake inh: inhibitors of anthrax lethal toxin internalization | Potency, µM (highest dose often 40 µM), without a hit: at the highest dose activity change, negative = inhibition, hits mostly inhibitors | 70,000 compounds, 0.67% hits | Cells, anthrax lethal toxin internalization, FRET ratio (460/530); note: % is set by controls: 0 for no effect and ±100 for the full control effect; nearly all actives have a fitted effect of over 50% in size
# AmpC inh no det: blocks E. coli AmpC beta-lactamase in absence of detergent. AmpC nitrocefin hydrolysis, absorbance 480 nm, no detergent. 71,000 compounds, 1.8% hits. Potency, µM (highest dose often 28.7 µM), for the others: at the highest dose activity change, negative = inhibition. AID 585; note: % of control where 0% means no effect
# Target sequence (P00811 whole entry, looked up): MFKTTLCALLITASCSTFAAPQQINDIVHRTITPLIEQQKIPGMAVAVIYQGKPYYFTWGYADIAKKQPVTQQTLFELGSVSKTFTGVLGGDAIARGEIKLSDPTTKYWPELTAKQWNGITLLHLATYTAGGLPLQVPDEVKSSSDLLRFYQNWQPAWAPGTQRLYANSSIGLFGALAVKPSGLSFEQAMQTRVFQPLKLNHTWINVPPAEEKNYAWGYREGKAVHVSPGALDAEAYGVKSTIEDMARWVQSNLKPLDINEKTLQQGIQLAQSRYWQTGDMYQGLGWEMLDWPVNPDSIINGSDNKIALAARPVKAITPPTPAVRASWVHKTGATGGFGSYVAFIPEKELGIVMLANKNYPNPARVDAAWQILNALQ
#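 AmpC in 20 mM phosphate buffer pH 7.0 was preincubated 15 min at room temperature with compounds. Nitrocefin (800 uM stock) was then added and hydrolysis followed at 480 nm every 20 s for 4 min.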
# SmPrx2 inh: Schistosoma mansoni Prx2 inhibition. S. mansoni Prx2 activity coupled to TGR/GSH (TGR is thioredoxin glutathione reductase), NADPH fluorescence loss, qHTS. Potency, µM. 65,000 compounds, 0.07% hits. AID 448
#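 Prx2 inhibition was measured as reduced NADPH consumption when electrons flowed from NADPH through TGR and glutathione to Prx2 and H2O2. Plates were read kinetically over 8 min; enzyme reagents were held at 4 deg C during dispensing.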
# AmpC inh det: inhibitors of E. coli AmpC beta-lactamase with detergent; purified AmpC, nitrocefin hydrolysis with detergent; 71,000 compounds, 0.09% hits; Potency, µM (titrated, usually from 28.7 µM), without a hit: at the highest dose activity change, negative = inhibition; P00811; active = well fitted curve in the direction sought with a large enough effect; inconclusive = small, poorly fitted or top-dose-only effect; note: % is set by controls: 0 for no effect and ±100 for the full control effect
#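 E. coli AmpC (5.3 nM) in 20 mM phosphate pH 7.0 with 0.01% Triton X-100, preincubated 15 min RT with compound; nitrocefin (2 uL of 800 uM stock) hydrolysis followed by 480 nm absorbance every 20 s over 4 min.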
# Active calls of the source: *; ? = inconclusive; nt = not tested or not shown; ! = repeats disagree; [ ] = dose if it differs, or a comment. Unless noted, calls come from the whole dose curve. Potency is the fitted concentration of half-maximal effect.
SMILES,LT uptake inh,AmpC inh no det,SmPrx2 inh,AmpC inh det
CCc1ccc(Cn2nnc(C(=O)Nc3ccc(OC)cc3OC)c2N)cc1,-10%,4µM*[single pt active],>57,10%
C[C@@]12CC[C@H]3[C@@H](CCC4=C(O)C(=O)CC[C@]43C)[C@H]1CCC2=O,-2%,4%,>57,-3%
O=C(CCCCCN1C(=O)C2C3C=CC(C3)C2C1=O)Nc1nccs1 (stereo not given),12%,2µM*[single pt active],>57,12%
Cc1ccsc1C=Nc1ccc(O)cc1,?,10µM*,>57,7%
O=C(CCCn1c(=O)[nH]c2ccccc2c1=O)N1CCN(c2ccccn2)CC1,12%,3.2µM*[single pt active],>57,12%
O=C1C2=C(Nc3ccccc3SC2c2ccco2)c2ccccc21 (stereo not given),?,0.4µM*,nt,7%
O=c1c(O)c(-c2ccc(O)c(O)c2)oc2cc(O)ccc12,-12%,13µM*!,>57,-2%
COc1ccc(CNC(=O)c2cc(-c3ccc(OC)c(OC)c3)on2)cc1,5%,25%,>57,-2%
Cc1ccccc1Cn1nc(C)c(NC(=O)c2noc3c2CCc2ccccc2-3)c1C,?,64%,?,13%
Cc1ccc(C(=O)[C@@H]2[C@@H]3[C@@H](C(=O)[C@@H]4OC[C@H]3O4)[C@@H]3C=Cc4ccccc4N23)cc1,?,101%,>57,-5%
Cc1cccc2cc3ccc4ccccc4c3cc12,?,4%[5.75 µM],>57,-1%[5.75 µM]
CCC(=O)/C=C/C1C(C)=CCCC1(C)C (stereo not given),11%,-6%,nt,6%
O=C(CCCCn1c(=O)[nH]c2ccccc2c1=O)N1CCN(c2ncccn2)CC1,-8%,4µM*[single pt active],>57,14%
C=CS(=O)(=O)c1ccc(Oc2ccc(S(=O)(=O)C=C)cc2)cc1,4µM*,15%,?,2%
[O-]/[N+](=N\O)c1ccccc1,15%,-7%,nt,27%
O=C(Nc1cc(Cl)ccc1O)c1cc2n(n1)C(C(F)(F)F)CC(c1ccc3c(c1)OCO3)N2 (stereo not given),?,7.9µM*,>57,-3%
CCCNC(=O)OC[C@@H]1O[C@H](CCO/N=C(\C)CCN2CCCCc3nc(C)c(C)cc32)C=C[C@@H]1Oc1ccc(OC)cc1,-11%[1.6 µM],nt,nt,nt
COc1cccc(-c2cc(C(=O)NCc3ccc(Cl)cc3)no2)c1,5%,13µM*[single pt active],nt,3%
Cn1c(C(=O)N2CCN(c3ccc(Cl)cc3)CC2)cc2c(=O)n(C)c3ccccc3c21,-25%,4µM*[single pt active],>57,10%
O=C(O)c1ccccc1NCn1c(=S)sc2ccccc21,0%[8 µM],0%[5.75 µM],>57,-2%[5.75 µM]
Cn1c(C(=O)N2CCN(C3CCCCC3)CC2)cc2c(=O)n(C)c3ccccc3c21,-6%,4µM*[single pt active],>57,13%
COc1cccc(NC(=O)c2nnn(CCc3ccccc3)c2N)c1,?,4µM*[single pt active],>57,9%
CC1=CC(=O)NP(=O)(Oc2ccc3ccccc3c2)N1 (stereo not given),?,-13%,0.57*,5%
CC1(C(=O)NCCCNc2ncc(C(F)(F)F)cc2Cl)C=CC2(CCCCC2)N1C(=O)c1ccccc1 (stereo not given),25µM*,8%,nt,11%
CCc1nnc(NC(=O)CSc2nnc(COc3ccccc3C)o2)s1,-2%,13µM*[single pt active],>57,-3%
SMILES,LT uptake inh,AmpC inh no det,SmPrx2 inh,AmpC inh det
Cc1cc(C(=O)CSc2nnc(-c3cccc(F)c3)n2N)c(C)n1Cc1ccc2c(c1)OCO2,-14%,16µM*[single pt active],>57,9%
O=C(c1ccncc1)N1CCC2(CC1)CN(Cc1cc(C(F)(F)F)cc(C(F)(F)F)c1)C2,13µM*,-6%,>57,23%
O=C(O)CCC(=O)N1CCN(c2ccccn2)CC1,-9%,?,>57,17%
CCOc1ccc2[nH]c(C)c(CN3CCN(CC)CC3)c(=O)c2c1,-18%,-14%,>57,6%
O=C(CC1CCCCC1)N1CCN(c2ccccn2)CC1,-3%,17%,>57,-3%
Cn1c(C(=O)N2CCN(c3ccccn3)CC2)cc2c(=O)n(C)c3ccccc3c21,14%,4µM*[single pt active],>57,14%
O=c1c(-c2cc(F)cc(F)c2)nc2cncnc2n1Cc1ccc(F)cc1,?,18%,>57,-1%
O=C(CCN1C(=O)C2C3C=CC(C3)C2C1=O)Nc1nccs1 (stereo not given),-1%,-2%,>57,-5%
CC1CCN(C(=O)Cn2c(=O)oc3ccccc32)CC1,2%,-5%,>57,-1%
Cc1ccc(S(=O)(=O)CCC(=O)c2ccc(O)cc2O)cc1,13µM*,13µM*,nt,7%
O=C1c2ccccc2NC(c2ccco2)N1O (stereo not given),-3%,-9%,nt,0%
Cc1cc(C(=O)CSc2nnnn2-c2ccc(O)cc2)c(C)n1Cc1ccc2c(c1)OCO2,?,13µM*,>57,-5%
Clc1cccc(N2CCN(Cc3nc(-c4ccccc4)no3)CC2)c1,?,4µM*[single pt active],>57,13%
COc1cc(NC(=O)c2nnn(Cc3ccc(SC)cc3)c2N)cc(OC)c1,?,4µM*[single pt active],>57,11%
Cc1nc(NCc2ccccc2)c2nc(-c3ccccc3)n(CCCN3CCCCC3C)c2n1 (stereo not given),?,96%,nt,13%
O=C(COc1ccc2ccccc2c1Br)N1CCN(c2ccccn2)CC1,13µM*,64%,>57,0%
CCNc1ncc2ncc(=O)n(Cc3ccc(F)cc3)c2n1,-12%,28%,>57,-1%
C=CCN1CCc2c(cc(O)c(O)c2Br)[C@H](c2ccccc2)C1,10%,-5%,>57,-1%
CC(C)[C@H]1C(=O)C(C(N)=O)=C(O)[C@]2(O)C(=O)C3=C(O)c4c(O)ccc(N(C)C)c4C[C@H]3C[C@@H]12,-3%,-9%,>57,-2%
COCCNC(=O)CSc1nc2cc(OC)c(OC)cc2c(=O)n1Cc1ccco1,6%,40%,>57,-1%
OC(CNCc1ccco1)Cn1c2ccccc2c2ccccc21 (stereo not given),-6%,40%,>57,-6%
O=C(C1CCCN(S(=O)(=O)c2cccs2)C1)N1CCC(N2CCCCC2)CC1 (stereo not given),8%,4µM*[single pt active],>57,31%
C[C@@H](C(=O)Nc1ccc2ccccc2c1)[C@@H]1C[C@@]1(C)[C@@H](NS(=O)(=O)c1ccccc1)c1ccccc1,?,-14%,>57,1%
CO[C@@H]([CH2][Hg])CN1C(=O)c2ccccc2S1(=O)=O.Cn1c(=O)c2nc[nH]c2n(C)c1=O,?,-15%[5.75 µM],1.3*,-3%[5.75 µM]
COc1ccc(CNC(=O)Cn2nc(C(F)(F)F)c3c2CCC3)cc1,-5%,7%,>57,-2%

# Screens from PubChem BioAssay.
